PubChem BioAssay AID504607 (Sanford-Burnham Center for Chemical Genomics, 2011)
The campaign covered roughly 6,200 compounds. About 4,800 (77%) were called active.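 How the source made its calls: active means mean inhibition at 8 µM reaching about 37%, which flags the compound as non-specific (limit read from the data); inactive means the rest.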 The set was probably picked from earlier hits. A selection follows.

Experiment: luminescence decrease from intact luciferase reporter – cell-based, single concentration, SaOS-2, counter-screen for Mdm2/MdmX interaction inhibitor project, confirmation (AID 504607);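 further: p53-null SaOS-2 cells with luciferase driven by a doxycycline-inducible promoter; compound on cells about two nights before reading with doxycycline added after day one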
Details: SaOS-2 full-length luciferase counterscreen, at 8 µM, hits give high values

Row | SMILES | inhibition
1 | Cc1oc2c(c1C(=O)N1CCOCC1)C(=O)c1ccccc1C2=O | 56.8% (active)
2 | O=C(NCC1CCCO1)c1cc2c([nH]c3ccccc32)c(-c2ccc(F)cc2)n1 (configuration not stated) | 74.8% (active)
3 | Cc1nc(N=C(N)N)nc2c(C)cccc12 | 63.3% (active)
4 | Cc1ccc2[nH]c(=O)c(CN(CCCN(C)C)C(=O)Nc3cccc(Cl)c3)cc2c1 | 66.6% (active)
5 | CN(NC(=O)c1ccccc1)c1nc2ccccc2nc1C(F)(F)F | 68.8% (active)
6 | O=C(Cn1nnc(-c2ccccc2)n1)N/N=C/c1ccc(-c2ccc(Cl)cc2)o1 | 106% (active)
7 | COc1cccc2sc(NNC(=O)c3nc4ccccc4s3)nc12 | 68.2% (active)
8 | NC(N)=Nc1nc(-c2ccccc2)c2cc(Cl)ccc2n1 | 53.4% (active)
9 | O=C(COc1ccccc1F)Nc1nc(-c2ccccn2)cs1 | 47.2% (active)
10 | N#Cc1cccc(NC(=O)COC(=O)c2ccccc2C(=O)c2ccc(Cl)c([N+](=O)[O-])c2)c1 | 50.4% (active)
11 | Clc1cccc(Cl)c1OCCOCCNCc1ccccc1 | 33% (inactive)
12 | N=c1n(CCc2ccccc2)c2ccccc2n1Cc1ccccc1F | 69.7% (active)
13 | Clc1ccc2c(c1)C1=C(C(c3ccncc3)O2)C(c2ccc(Br)cc2)n2ncnc2N1 (configuration not stated) | 67.2% (active)
14 | Cc1cccc(Nc2nc3c(S(=O)(=O)c4ccccc4)nnn3c3ccccc23)c1C | 94.3% (active)
15 | c1ccc(C2CCC(N3CCC(N4CCCCC4)CC3)CC2)cc1 (configuration not stated) | 38.2% (active)
16 | OCCCNc1nccc(-c2cc(Nc3cccc(Cl)c3)ncn2)n1 | 53.2% (active)
17 | COC(=O)Cc1[nH]n(-c2nc3ccccc3s2)c(=O)c1C(C)=Nc1ccc(OC)cc1 | 26.2% (inactive)
18 | O=C(/C(=C/c1cccc(Cl)c1)c1nc2ccccc2[nH]1)c1ccccc1 | 97.6% (active)
19 | CCOc1ccc(-c2cc(C(=O)N/N=C/c3ccc(O)cc3)c3ccccc3n2)cc1 | 48.3% (active)

Row | SMILES | inhibition
20 | Cc1ccc(OCCOCCOc2ccc(Br)cc2/C=N\NC(=O)c2ccncc2)cc1 | 45.5% (active)
21 | COc1ccc(Nc2oc(-c3ccccc3Cl)nc2C#N)cc1 | 79% (active)
22 | CCCCCCCCn1c2c(c(=N)c3c1CCC3)CCCC2 | 22% (inactive)
23 | Oc1c(Cl)cc(Cl)c(Cl)c1Cc1c(O)c(Cl)cc(Cl)c1Cl | 26.8% (inactive)
24 | COc1ccc(C2=Nn3c(nnc3-c3ccccc3OC)SC2)cc1OC1CCCC1 | 68.2% (active)
25 | CC(=O)N1CCc2c(sc(NC(=O)CCS(=O)(=O)c3ccccc3)c2C#N)C1 | 57.3% (active)
26 | O=[N+]([O-])c1ccc(Oc2ccc(F)cc2Br)c2ccncc12 | 16% (inactive)
27 | c1ccc2c(c1)CSc1sccc1C2=C1CCNCC1 | 44.8% (active)
28 | CCOc1cc(C(=O)N2CCc3cc(OC)c(OC)cc3C2)ccc1OC(F)F | 86.4% (active)
29 | Cc1cccc(CS(=O)(=O)c2ncc(Cl)c(C(=O)Nc3ccc(F)cc3)n2)c1 | 51.2% (active)
30 | CC(C)n1cnc2c(Nc3cccc(Cl)c3)nc(N(CCO)CCCO)nc21 | 47.6% (active)
31 | O=C(Nc1ccncc1)c1c(F)cccc1F | 38.9% (active)
32 | Cc1c(/C=N\NC(=O)c2cc3ccccc3o2)c2ccccc2n1C | 61.8% (active)
33 | COc1ccc(Cc2nnc(N/N=C/c3ccccc3O)[nH]c2=O)cc1OC | 38.6% (active)
34 | Cc1cccc(N(C)C(=O)c2cc3c(=O)[nH]c4ccc(C)cc4c3s2)c1 | 43.4% (active)
35 | Cc1cc(C(=O)COc2ccccc2[N+](=O)[O-])c(C)n1-c1cccc(S(=O)(=O)N2CCOCC2)c1 | 89.8% (active)
36 | CN(C)CCCn1c(=O)n(Cc2ccccc2)c(=O)c2c3c(sc21)CCCCC3 | 70% (active)
37 | CC1(C)CC(N2CCN(C(c3ccccc3)c3ccccc3)CC2)=CC(=[N+]2CCCCC2)C1 | 55.6% (active)
38 | O=C(CSc1cccc2cccnc12)N/N=C/c1cccnc1 | 68.1% (active)

Row | SMILES | inhibition
39 | COc1cccc(/C=N/Nc2cc(C)nc(-c3ccccc3O)n2)c1O | 55.6% (active)
40 | Cc1cccc2sc(N(CCCN(C)C)C(=O)CCS(=O)(=O)c3ccccc3)nc12 | 14.4% (inactive)
41 | Cc1nc(/N=C(\N)NC(=O)NC2CCCCC2)nc2ccccc12 | 34.4% (inactive)
42 | O=C(/C=C/c1ccc(Cl)c([N+](=O)[O-])c1)c1ccc(O)cc1 | 59.3% (active)
43 | Cc1c(Cl)c([N+](=O)[O-])nn1Cc1ccc(C(=O)N/N=C\c2cc(Cl)ccc2O)o1 | 32.4% (inactive)
44 | CC(C)(C)CC(C)(C)NCC(O)COCCOc1ccc(Br)cc1 (configuration not stated) | 62.6% (active)
45 | COc1ccc(-c2n[nH]c(C)c2-c2ccc(OC)c(OC)c2)c(O)c1 | 53.7% (active)
46 | C=CCn1c(C)cc(C(=O)CN2C(=O)c3ccccc3C2=O)c1C | 103% (active)
47 | COc1ccc(-c2cc(C(=O)N(C)Cc3ccc(OC)c(OC)c3OC)c3ccccc3n2)cc1OC | 97.7% (active)
48 | CC1CCN(C(=O)c2ccc(S(=O)(=O)Cc3cc(F)ccc3F)c([N+](=O)[O-])c2)CC1 | 44.1% (active)
49 | COC(=O)C1=C(Nc2ccc(C)cc2)C=C(C)C(C(=O)OC)C1c1ccc(F)cc1 (configuration not stated) | 61.3% (active)
50 | Cc1c(C(=O)N/N=C/c2ccccc2)[nH]c2c([N+](=O)[O-])cccc12 | 48.3% (active)
51 | CC(NC(=O)c1ccc(N2CCNCC2)c([N+](=O)[O-])c1)C12CC3CC(CC(C3)C1)C2 (configuration not stated) | 56.5% (active)
52 | CCN(CC)c1ccc(/C=N/NC(=O)c2cnccn2)c(O)c1 | 37.9% (active)
53 | CSc1nnc(NC(=O)c2nc(S(=O)(=O)Cc3ccc(C)cc3)ncc2Cl)s1 | 49.9% (active)
54 | O=C(NCC#CCSc1nnc(-c2cccc3ccccc23)o1)c1cccs1 | 22.6% (inactive)
55 | CC(NC(=O)Nc1ccccc1)C(c1cccs1)N1CCN(c2ccccc2)CC1 (configuration not stated) | 58% (active)
56 | COc1ccc(C(C(=O)NC2CCCCC2)N(C(=O)CCl)c2ccccc2Cl)cc1 (configuration not stated) | 78.5% (active)
57 | Cc1ccc2occ(/C=N/NC(=O)c3ccccc3C)c(=O)c2c1 | 34.4% (inactive)
